# In PubChem BioAssay AID1159580 (chemical genetic matrix, 2015):
# Where “and” joins values, the source holds several entries; their conditions need not be identical. Identical values can stand only once. In all, about 5,500 compounds went through this assay and about 2,000 (36%) were called active. Inconclusive results (about 18%) are left out. Some of the results follow. Values without a mark were called inactive. No stated cut-off is given here; in the data, active means normalized growth mostly below about 0.91 (no sharp cut-off); inconclusive means no clear call, values can overlap the other calls; inactive means mostly above about 0.92.
# Assay: chemical genetic growth profiling, strain panel (AID 1159580);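 further: tested at 20 µM; growth read once vehicle control cultures reached saturation at 30 °C; 1 = growth at the plate median or of vehicle wells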
# Conditions: S. cerevisiae deletion strains, growth OD
smiles,measurement,setting,value
COC(=O)c1c(OC)cc2c(c1C)Oc1c(Cl)c(O)c(Cl)c(C)c1C(=O)O2,normalized growth,"locus YAL013W, strain DEP1, stronger effect = lower value",0.879 (active)
same,normalized growth,"locus YAL021C, strain ccr4, stronger effect = lower value",0.99
same,normalized growth,"locus YAL026C, strain drs2, stronger effect = lower value",0.99
same,normalized growth,"locus YAL030W, strain snc1, stronger effect = lower value",0.977
same,normalized growth,"locus YBL061C, strain skt5, stronger effect = lower value",0.993
same,normalized growth,"locus YBR009C, strain hhf1, stronger effect = lower value",0.993
same,normalized growth,"locus YBR021W, strain FUR4, stronger effect = lower value",1.02
same,normalized growth,"locus YBR023C, strain chs3, stronger effect = lower value",0.988
same,normalized growth,"locus YBR171W, strain sec66, stronger effect = lower value",0.985
same,normalized growth,"locus YBR229C, strain ROT2, stronger effect = lower value",0.909 (active)
same,normalized growth,"locus YBR231C, strain swc5, stronger effect = lower value",0.989
same,normalized growth,"locus YBR279W, strain paf1, stronger effect = lower value",0.992
same,normalized growth,"locus YCL011C, strain gbp2, stronger effect = lower value",0.986
same,normalized growth,"locus YCL016C, strain dcc1, stronger effect = lower value",0.99
same,normalized growth,"locus YCL029C, strain bik1, stronger effect = lower value",0.925
same,normalized growth,"locus YCL069W, strain vba3, stronger effect = lower value",1
same,normalized growth,"locus YCR088W, strain abp1, stronger effect = lower value",0.975
same,normalized growth,"locus YDL005C, strain med2, stronger effect = lower value",1
same,normalized growth,"locus YDL035C, strain GPR1, stronger effect = lower value",0.906
same,normalized growth,"locus YDL040C, strain nat1, stronger effect = lower value",0.98
same,normalized growth,"locus YDL074C, strain BRE1, stronger effect = lower value",0.838
same,normalized growth,"locus YDL101C, strain DUN1, stronger effect = lower value",0.912
same,normalized growth,"locus YDL134C, strain PPH21, stronger effect = lower value",0.935
same,normalized growth,"locus YDL185W, strain tfp1, stronger effect = lower value",0.937
same,normalized growth,"locus YDL192W, strain arf1, stronger effect = lower value",0.949
same,normalized growth,"locus YDR001C, strain nth1, stronger effect = lower value",0.986
same,normalized growth,"locus YDR069C, strain doa4, stronger effect = lower value",0.968
same,normalized growth,"locus YDR101C, strain arx1, stronger effect = lower value",0.965
same,normalized growth,"locus YDR137W, strain rgp1, stronger effect = lower value",0.946
same,normalized growth,"locus YDR150W, strain NUM1, stronger effect = lower value",0.896 (active)
same,normalized growth,"locus YDR159W, strain sac3, stronger effect = lower value",0.963
same,normalized growth,"locus YDR162C, strain NBP2, stronger effect = lower value",0.82 (active)
same,normalized growth,"locus YDR195W, strain ref2",1.09
same,normalized growth,"locus YDR297W, strain sur2, stronger effect = lower value",0.981
same,normalized growth,"locus YDR318W, strain mcm21, stronger effect = lower value",0.924
same,normalized growth,"locus YDR334W, strain swr1, stronger effect = lower value",1.01
same,normalized growth,"locus YDR335W, strain msn5, stronger effect = lower value",1
same,normalized growth,"locus YDR388W, stronger effect = lower value",0.947
same,normalized growth,"locus YDR392W, strain spt3, stronger effect = lower value",0.965
same,normalized growth,"locus YDR502C, strain sam2, stronger effect = lower value",0.919 (active)
same,normalized growth,"locus YEL003W, strain gim4, stronger effect = lower value",0.986
same,normalized growth,"locus YEL037C, strain rad23, stronger effect = lower value",0.991
same,normalized growth,"locus YEL061C, strain CIN8 (second series), stronger effect = lower value",0.988
same,normalized growth,"locus YEL061C, strain CIN8, stronger effect = lower value",0.931
same,normalized growth,"locus YER015W, strain faa2, stronger effect = lower value",0.991
same,normalized growth,"locus YER016W, strain bim1, stronger effect = lower value",0.988
same,normalized growth,"locus YER110C, stronger effect = lower value",0.929
same,normalized growth,"locus YER111C, strain swi4, stronger effect = lower value",0.991
same,normalized growth,"locus YER155C, strain BEM2 (second series), stronger effect = lower value",0.997
same,normalized growth,"locus YER155C, strain BEM2, stronger effect = lower value",0.949
same,normalized growth,"locus YER167W, strain BCK2, stronger effect = lower value",0.932
same,normalized growth,"locus YFR010W, strain ubp6, stronger effect = lower value",0.982
same,normalized growth,"locus YGL078C, strain dbp3, stronger effect = lower value",1
same,normalized growth,"locus YGL086W, strain mad1, stronger effect = lower value",0.954
same,normalized growth,"locus YGL167C, strain pmr1, stronger effect = lower value",0.954
same,normalized growth,"locus YGL173C, strain kem1, stronger effect = lower value",0.985
same,normalized growth,"locus YGL227W, strain vid30, stronger effect = lower value",0.991
same,normalized growth,"locus YGL240W, strain doc1, stronger effect = lower value",0.993
same,normalized growth,"locus YGL248W, strain PDE1, stronger effect = lower value",0.932
same,normalized growth,"locus YGL253W, strain hxk2, stronger effect = lower value",0.997
same,normalized growth,"locus YGR078C, strain PAC10, stronger effect = lower value",0.886
same,normalized growth,"locus YGR135W, strain pre9, stronger effect = lower value",0.917
same,normalized growth,"locus YGR229C, strain SMI1, stronger effect = lower value",0.852
same,normalized growth,"locus YGR252W, strain gcn5, stronger effect = lower value",1.04
same,normalized growth,"locus YHR013C, strain ard1, stronger effect = lower value",1.03
same,normalized growth,"locus YHR027C, strain rpn1, stronger effect = lower value",0.997
same,normalized growth,"locus YHR030C, strain SLT2, stronger effect = lower value",0.951 and 0.911
same,normalized growth,"locus YHR079C, strain IRE1 (second series), stronger effect = lower value",0.943
same,normalized growth,"locus YHR079C, strain IRE1, stronger effect = lower value",0.939
same,normalized growth,"locus YHR094C, strain hxt1, stronger effect = lower value",0.948
same,normalized growth,"locus YHR129C, strain ARP1, stronger effect = lower value",0.955
same,normalized growth,"locus YHR142W, strain chs7, stronger effect = lower value",0.994
same,normalized growth,"locus YHR200W, strain rpn10, stronger effect = lower value",0.938
same,normalized growth,"locus YIL066C, strain RNR3, stronger effect = lower value",0.899
same,normalized growth,"locus YIL073C, strain SPO22, stronger effect = lower value",0.969
same,normalized growth,"locus YIL125W, strain kgd1, stronger effect = lower value",0.986
same,normalized growth,"locus YIR030C, strain dcg1, stronger effect = lower value",0.925 (active)
same,normalized growth,"locus YJL092W, strain hpr5, stronger effect = lower value",0.98
same,normalized growth,"locus YJL095W, strain BCK1 (second series), stronger effect = lower value",1
same,normalized growth,"locus YJL095W, strain BCK1, stronger effect = lower value",0.903 and 0.92
same,normalized growth,"locus YJL115W, strain asf1, stronger effect = lower value",1
same,normalized growth,"locus YJL129C, strain trk1, stronger effect = lower value",0.949
same,normalized growth,"locus YJL134W, strain LCB3, stronger effect = lower value",0.922 (active)
same,normalized growth,"locus YJL154C, strain vps35, stronger effect = lower value",0.97
same,normalized growth,"locus YJL164C, strain tpk1, stronger effect = lower value",0.983
same,normalized growth,"locus YJL166W, strain qcr8, stronger effect = lower value",0.974
same,normalized growth,"locus YJL168C, strain set2, stronger effect = lower value",0.931 (active)
same,normalized growth,"locus YJL187C, strain SWE1 (second series), stronger effect = lower value",0.916
same,normalized growth,"locus YJL187C, strain SWE1, stronger effect = lower value",0.984
same,normalized growth,"locus YJR043C, strain POL32, stronger effect = lower value",0.977
same,normalized growth,"locus YJR066W, strain TOR1, stronger effect = lower value",0.867
